From PubChem BioAssay come the findings set out here.

Values without a mark were called inactive.

This assay in a line: E. coli acrAB mutant growth effects, primary screen, E. coli filamentation inducers, strain DRC39, OD650, 24 h (AID 1178).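 Note: growth measured as culture turbidity by optical density at 650 nm; test concentration not given here.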 The note with it: higher = more signal, called active from +8 up or from −8 down.
Turning to `[N-]=[N+]=NCc1ccccc1C[C@@]1(C(=O)N2CCCCC2)N=C(c2ccc(OCCCO)cc2)O[C@@H]1c1ccccc1CN=[N+]=[N-]`, the z-score was 0.191.

`COC(=O)[C@@]1(Cc2ccc(OC)cc2)[C@H]2c3cc(C(=O)N4CCCC4)n(Cc4ccc(S(C)(=O)=O)cc4)c3C[C@H]2CN1C(=O)c1ccccc1`: the z-score was -0.867.

For the compound `CCOC(=O)C[C@H]1[C@H](OC(=O)c2ccc(C(=O)c3ccccc3)cc2)[C@@H](NC(=O)CC(C)C)c2cc(OCCCO)ccc2N1C(=O)Cc1ccc(OC)cc1`, the z-score was -0.445.

With `O=C1C2C=CC(C(O)c3ccco3)N(Nc3ccccc3)C2C(=O)N1c1ccccc1` (centres undefined), the z-score was -0.706.

Turning to `Cc1ccc(F)cc1S(=O)(=O)N[C@@H]1CCN(Cc2cccc3[nH]ccc23)C1`, the z-score was -0.429.

On to `CCOC(=O)C1=C[C@@H](c2ccccc2)N(S(=O)(=O)c2ccc(C)cc2)[C@H]1c1ccccc1`, for which the z-score is -0.86.

As for `COCCOC(=O)N1C(=O)[C@@]2(c3cc(C#CCC(C(=O)OC)C(=O)OC)ccc31)[C@H](c1ccc(OCCO)cc1)N1[C@H](c3ccccc3)[C@H](c3ccccc3)OC(=O)[C@H]1[C@@H]2C(=O)Nc1nc2ccccc2s1`, the z-score was 1.18.

Take `COC(=O)[C@@]1(Cc2ccccc2CN=[N+]=[N-])N=C(c2ccc(OCCCO)cc2)O[C@H]1c1ccccc1`: the z-score is 0.759.

Turning to `COC(=O)C(CC#Cc1ccc2c(c1)[C@]1(C(=O)N2)[C@H](c2ccc(OCCO)cc2)N2[C@H](c3ccccc3)[C@H](c3ccccc3)OC(=O)[C@H]2[C@@H]1C(=O)N1CCN(c2ncccn2)CC1)C(=O)OC`, the z-score was 0.452.

As for `CCCCCCCCCCC(O)C1C=CC2C(=O)N(C)C(=O)C2N1Nc1cc(OC)c(OC)c(OC)c1` (centres undefined), the z-score was -0.875.

As for `C=CCC(OC(C)=O)[C@@H]1[C@@H](N(Cc2ccc(-c3ccccc3)cc2)C(=O)c2ccc(C)cc2)c2cc(OCCCO)ccc2N1C(=O)Cc1ccc2ccccc2c1` (some centres undefined), the z-score is 1.64.

For the compound `Cc1cccc([C@H]2C[C@H]3C(Br)=C[C@@H]2C(=O)[C@]32CO2)c1`, the z-score is 0.906.

In the case of `O=C(O)[C@H]1C[C@H]2C(=O)N[C@@H](Cc3ccccc3)C(=O)N2[C@H]1c1cccc(OCCO)c1`, the z-score was -0.688.

`Cc1cccc([C@H]2C[C@H]3C(I)=C[C@@H]2C(=O)[C@]32CO2)c1`: the z-score was -0.545.

For the compound `COc1cc(NN2C(C(O)c3ccc(I)cc3)C=CC3C(=O)N(c4ccccc4)C(=O)C32)cc(OC)c1OC` (centres undefined), the z-score was 0.456.

As for `CCN(CC)c1ccc(N2CC=CC34O[C@@H]5/C=C\CCC(C)OC(=O)C5[C@H]3C(=O)N(C(C)CO)[C@@H]4C2=O)cc1` (some centres undefined), the z-score is 0.966.

Take `C=CC[C@H](OC(=O)Nc1ccc(SC)cc1)c1ccc(OCCO)cc1`: the z-score is -0.0217.

Consider `COCCOC(=O)N1C(=O)[C@@]2(c3cc(C#CCCO)ccc31)[C@H](c1ccccc1OCCO)N1[C@H](c3ccccc3)[C@H](c3ccccc3)OC(=O)[C@H]1[C@@H]2C(=O)N1CCCCCCC1`, for which the z-score is -0.255.

For `CC(C)C(=C=CC[C@H](O)c1cccc(OCCO)c1)CCO`, the z-score is 0.353.

With `CCCCNC(=O)c1ccc(C#C[Si](C(C)C)(C(C)C)C(C)C)c(OC(C)=O)c1`, the z-score was 0.119.

Consider `C[C@@]12COC[C@]13C=C(Br)[C@H](C2)[C@@]1(CO1)C3=O`, for which the z-score was -0.651.

In the case of `CC(C)[C@H]1NC(=O)[C@@]23C(=O)N[C@@H](Cc4ccccc4)C2[C@H](C)[C@@]2(C)O[C@H]2C3/C=C/CCC/C=C/CNC(=O)[C@H](Cc2ccccc2)NC1=O` (some centres undefined), the z-score is -0.297.

For `COCCCNC(=O)[C@@]1(Sc2ccc(C)cc2)CC(=O)N(C(C)C)[C@@H]1c1ccc(CO)cc1I`, the z-score is 0.0841.

In the case of `CN(C)CCCCNC(=O)[C@H]1C[C@H]2C(=O)N[C@@H](CCCC[N+](C)(C)C)C(=O)N2[C@H]1c1ccc(O)cc1`, the z-score is 0.494.
